The source of these data is PubChem BioAssay AID624040 (The Scripps Research Institute Molecular Screening Center, 2012).

Screen size: about 360,000 compounds; about 2,100 (0.58%) were called active.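 How the source made its calls: active means inhibition above a per-plate cutoff, the mean of that plate's test compounds plus 3 SD (cut at about 27% in these data); inactive means the rest.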 The entries come from a sample that favours actives as a whole.

Muscarinic acetylcholine receptor M5 (Homo sapiens), sequence (P08912 whole entry, looked up): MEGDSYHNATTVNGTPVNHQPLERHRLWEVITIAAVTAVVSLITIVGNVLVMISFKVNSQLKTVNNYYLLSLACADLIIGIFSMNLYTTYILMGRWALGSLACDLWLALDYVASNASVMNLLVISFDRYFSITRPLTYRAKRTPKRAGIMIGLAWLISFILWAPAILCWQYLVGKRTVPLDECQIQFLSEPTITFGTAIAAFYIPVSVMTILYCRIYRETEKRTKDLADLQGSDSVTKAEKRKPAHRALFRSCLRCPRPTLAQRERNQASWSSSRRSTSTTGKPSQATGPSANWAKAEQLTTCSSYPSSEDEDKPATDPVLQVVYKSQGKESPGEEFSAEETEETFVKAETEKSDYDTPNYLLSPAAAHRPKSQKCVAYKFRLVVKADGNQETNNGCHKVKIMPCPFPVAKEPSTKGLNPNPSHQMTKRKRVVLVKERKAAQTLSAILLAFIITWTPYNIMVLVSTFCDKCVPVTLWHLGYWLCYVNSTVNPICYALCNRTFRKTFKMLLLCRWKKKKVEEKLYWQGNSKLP

The experiment concerns the target Muscarinic acetylcholine receptor M5 (Homo sapiens) (UniProt P08912). Kind of experiment: human M5 muscarinic receptor antagonists, primary screen, CHO cells, Fluo-8 calcium fluorescence (AID 624040).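 Further: 0% = acetylcholine EC80 with DMSO and 100% = DMSO without agonist.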 The following applies: CHO-hM5 cells, ACh EC80, at 3 µM, hits give high values.
As usually defined, the inhibition is the relative decrease from the control value, in per cent. In the case of `COc1ccccc1NC(=O)CSc1nnc(-c2ccoc2C)n1CCc1ccccc1`, the inhibition was 6.68% (inactive).
`CN(C)c1ccc(NC(=S)N(CCc2ccccc2)C2CC(=O)N(c3c(Cl)cccc3Cl)C2=O)cc1` (configuration not stated): the inhibition is -4.62% (inactive).
As to `COc1ccc(CCNc2nc(C)cc(C)n2)cc1OC`, the inhibition was 1.9% (inactive).
For `CCN(CC)C(=O)C1CCC(C)(C(=O)O)C1(C)C` (configuration not stated), the inhibition is 8.62% (inactive).
For `OC(c1ccccc1)(c1ccccc1)C1CCN(CCCOc2ccccc2)CC1`, the inhibition is 97.1% (active).
For the compound `CCCCCc1c(Cc2ccccc2)ncn1CCc1ccccc1OC`, the inhibition was 30.2% (active).
In the case of `Cc1cc(CN(C)C(=O)c2cc(COc3ccc(C)c(C)c3)on2)n[nH]1`, the inhibition is -7.18% (inactive).
Consider `COc1cc(C(CCN2CCN(c3ccccc3)CC2)c2c(OC)cc(OC)c3ccc(=O)oc23)cc(OC)c1OC` (configuration not stated), for which the inhibition was 17% (inactive).
For `O=C(c1ccc2c(c1)C(=O)N(Cc1ccncc1)C2=O)N1CCN(S(=O)(=O)c2ccc(OC(F)(F)F)cc2)CC1`, the inhibition is 11.6% (inactive).
For the compound `O=[N+]([O-])c1c(NCCO)cc(Sc2nc3ccccc3s2)c2nonc12`, the inhibition is 29.2% (active).
Take `CC(=O)N1CCCc2cc(S(=O)(=O)N3CCCC(C(=O)N4CCN(c5cccc(Cl)c5)CC4)C3)ccc21` (configuration not stated): the inhibition is 39.3% (active).
Regarding `CN(C)CCNc1ccc(-c2n[nH]c(=O)c3ccccc23)cc1[N+](=O)[O-]`, the inhibition was 5.87% (inactive).
`Cc1ccc(C(=O)Nc2c(-c3ccccc3)[nH][nH]c2=O)cc1`: the inhibition was -12.3% (inactive).
Turning to `Cc1ccc2cc(CCNC(=O)c3ccc4c(c3)OCO4)c(=O)[nH]c2c1`, the inhibition was -4.27% (inactive).
For `CCOc1ccc(OCc2ccc(C(=O)N(C)c3ccccc3)o2)cc1`, the inhibition was 8.29% (inactive).
For the compound `CCc1ccc(N(C(=O)c2csnn2)C(C(=O)NC2CCCCC2)c2cccnc2)cc1` (configuration not stated), the inhibition was -0.48% (inactive).
As to `COc1ccc(CCNC(=O)CCC(=O)NC2CCCCC2)cc1OC`, the inhibition was 15.9% (inactive).
Consider `C/C(CC(O)(/C=N/O)c1ccccc1)=N\O` (configuration not stated), for which the inhibition is -4.45% (inactive).
With `COc1cccc(CNC(=O)CCC2CCCN(C(=O)c3cc(C)[nH]n3)C2)c1` (configuration not stated) the figure was 32.7% (active); with `COc1cc(OC)cc(-c2c(C#Cc3ccsc3)c3cc(-c4ccc(OC)cc4F)ccc3n2C)c1`, 8.22% (inactive); with `CCN(CC)S(=O)(=O)c1ccc(N(C)Cc2cccc(OC)c2OC)nc1`, 22.7% (inactive).
Next, `CCOC(=O)c1c(S(=O)(=O)Nc2ccc(CN3CCC(C)CC3)cc2)c(C)n(C)c1C`: 0.52% (inactive); `CCCC(C(=O)OCCN(CC)CC)(c1ccccc1)c1ccccc1`: 48.8% (active); `O=C(c1cc(COc2c(F)cccc2F)on1)N1CCSCC1`: -3.86% (inactive).
As for `O=S1(=O)CC/C(=N\Nc2ccc(F)cc2)c2ccsc21`, the inhibition was -3.05% (inactive).
`CSCCC(NS(=O)(=O)c1ccc(C)cc1)C(=O)NCCc1c[nH]c2ccccc12` (configuration not stated): the inhibition was 2.39% (inactive).
On to `N=c1n(Cc2ccc(Cl)cc2)c2ccccc2n1CC(O)c1ccco1` (configuration not stated), for which the inhibition is 2.61% (inactive).
Consider `CN1CCC[C@@H]1CCO[C@](C)(c1ccccc1)c1ccc(Cl)cc1`, for which the inhibition is 98.5% (active).
With `COc1ccc(CC(=O)Nc2nc(-c3ccc(F)c(F)c3)cs2)cc1OC`, the inhibition is 32.4% (active).
Take `O=C(NCc1ccccc1)C1=C[C@@H](C2CCCCC2)C[C@@H](OCc2ccc(CO)cc2)O1`: the inhibition is 15.6% (inactive).
Regarding `Cc1ccc(Cn2cc(CN3CC(N4CCN(C)CC4)CS3(=O)=O)nn2)cc1` (configuration not stated), the inhibition was 0.4% (inactive).
Regarding `Cc1ccccc1NC(=O)Cc1nc(COC(=O)C(C)(C)Oc2ccc(Cl)cc2)cs1`, the inhibition is 0.92% (inactive).
`Cc1ccc(C)c2[nH]c(=O)c(CCNC(=O)c3cccs3)cc12`: the inhibition is 2.31% (inactive).
Next, `O=C(Cc1ccc(Cl)cc1)NC(=S)Nc1ccccc1O`: 64.5% (active); `CCOC(=O)C(CO)NC(=O)C1(NC(C)=O)CCCC1` (configuration not stated): 5.55% (inactive); `N#Cc1ccc(COC(=O)Cn2nnc(-c3ccccc3)n2)cc1`: 1.41% (inactive).
For `CN(C)c1ccc(/C=C2\NC(=S)N(Cc3ccccc3)C2=O)cc1`, the inhibition is 52.7% (active).
`Cc1nc2ccccc2cc1OCc1ccc(F)cc1`: the inhibition is 47.8% (active).
Consider `CCCCN1C(N)=NC[C@@H]1CC1CCCCC1`, for which the inhibition is 0.65% (inactive).
For the compound `COc1ccccc1OCCNC(=O)CCNC(=O)c1ccccc1Cl`, the inhibition was 17.2% (inactive).
`O=C(Cc1ccc(Cl)c(Cl)c1)Nc1ccc(SC(F)F)cc1`: the inhibition was 33.6% (active).
In the case of `C[C@@H]1CC[C@@]2(OC1)O[C@H]1C[C@H]3[C@@H]4CC=C5C[C@@H](O)[C@H](O)C[C@]5(C)C4CC[C@]3(C)[C@H]1[C@@H]2C` (some centres not stated), the inhibition was -3.19% (inactive).
Next, `Cc1ccn2c(=O)c(C(=O)NCCC3=CCCCC3)c(O)nc2c1`: 2.86% (inactive); `CCCCC(=O)NNC(=S)NC(=O)C(c1ccccc1)c1ccccc1`: 28.1% (active); `Cc1ccc(NC(=O)OCCNC(=O)c2ccncc2)cc1`: 50% (active).
Regarding `O=C(c1ccc(F)cc1)N1CCC(C(=O)N2CCN(S(=O)(=O)c3ccccc3Br)CC2)CC1`, the inhibition is 4.21% (inactive).
Turning to `CN(C)Cc1ccccc1C1(O)c2ccccc2CSc2ccccc21` (configuration not stated), the inhibition was 18.8% (inactive).
Consider `CCOC(=O)c1nc(-c2ccc3c(c2)OCO3)[nH]c1C`, for which the inhibition is 3.11% (inactive).
With `COc1ccc(C(O)(C2CCCCC2)C(CN2CCCC2)c2ccccc2)cc1` (configuration not stated) the figure was -3.7% (inactive); with `CC(C)(C)NCc1cc(Br)ccc1OC1CCCC1`, -2.57% (inactive); with `N#C/C(=C/c1ccc(N2CCCCC2)o1)C(=O)NCCc1c[nH]c2ccccc12`, 31.6% (active).
Next, `O=C(NCc1ccccc1CN1CCCC1)C1CCN(S(=O)(=O)c2ccc(Cl)cc2)CC1`: 1.2% (inactive); `CC(Sc1sc(=S)sc1SC(C)C(=O)O)C(=O)O` (configuration not stated): 0.68% (inactive).
With `CN1CCC(=NNC(=O)c2ccc(N(Cc3ccc(Cl)cc3)S(C)(=O)=O)cc2)CC1` the figure was -3.74% (inactive).
Turning to `CCCCOC(=O)c1ccc(NC(c2ccc(C)cc2)P(=O)(OC)OC)cc1` (configuration not stated), the inhibition is 8.39% (inactive).
In the case of `CCC(C(=O)Nc1ccc(C(C)C)cc1)c1ccccc1` (configuration not stated), the inhibition was 19.2% (inactive).
`Cc1cccc(N2CCN(S(=O)(=O)c3ccc(-c4cc(C)no4)s3)CC2C)c1` (configuration not stated): the inhibition was -1.63% (inactive).
Take `CC(C)(C)NC(=O)NC(=O)COC(=O)CCC1CCCCC1`: the inhibition is -5.64% (inactive).
Regarding `COc1ccccc1C(CNC(=O)c1ccc(C)c(S(=O)(=O)N2CCCCC2)c1)N(C)C` (configuration not stated), the inhibition is 98.7% (active).
With `C[C@H](CO)N1C[C@H](C)[C@@H](CN(C)S(=O)(=O)c2ccc(F)cc2)OCc2cnnn2CCCC1=O` the figure was -6.37% (inactive).
With `COC(=O)[C@@]12C[C@@H](CC(=O)N3CCCCC3)C(=O)N(Cc3ccc4c(c3)OCO4)C1=CCC(C)(C)C2` the figure was -4.41% (inactive); with `Cc1cc2cc(CNC(=O)c3ccc(S(=O)(=O)N4CCOCC4)cc3)ccc2[nH]1`, 13.1% (inactive); with `COc1ccc(NC(=O)/C(Cl)=C(/Cl)S(=O)Cc2ccc(C)cc2)cn1` (configuration not stated), 34.9% (active).
For the compound `COC(=O)c1ccc(NC(=O)c2ccccc2NS(=O)(=O)c2ccccc2)cc1`, the inhibition was 31.6% (active).
For `Cc1cc(-c2ccc(C)c(S(=O)(=O)NCCCN(Cc3ccccc3)C(C)C)c2)on1`, the inhibition was -8.38% (inactive).
As for `Cc1cc(-c2ccc(S(=O)(=O)N3CCc4ccccc4C3)s2)on1`, the inhibition is 5.38% (inactive).
With `COc1cc(C(=O)NCc2ccc(-n3cccc3)cc2)cc(OC)c1OC` the figure was 21.1% (inactive); with `COc1cc(C(=O)NCc2nnc(SCC(=O)Nc3nc4ccc(C)cc4s3)o2)cc(OC)c1OC`, -2.26% (inactive).
With `CCOC(=O)C1=NN(c2ccc(Cl)cc2)/C(=C/C2=NCCc3cc(OC)c(OC)cc32)S1` the figure was -2.43% (inactive); with `CCCc1cc(=O)[nH]c2nnc(SCC(=O)Nc3nnc(SCC)s3)n12`, 6.93% (inactive); with `CC1=C(C)CC(C(=O)NNC(=O)c2csc3c2CCC(C(C)(C)C)C3)C(C(=O)O)C1` (configuration not stated), -0.27% (inactive).
Take `Cc1ccc(NC(=O)c2cc([N+](=O)[O-])ccc2Cl)c(O)c1`: the inhibition was 1.06% (inactive).
As to `CCOc1cc(C(=O)Nc2ccc(S(=O)(=O)Nc3cnc4ccccc4n3)cc2)cc(OCC)c1OCC`, the inhibition is 0.97% (inactive).
In the case of `Cc1cc(NS(=O)(=O)c2ccc(NC(=O)c3cccc(OC(F)F)c3)cc2)nc(C)n1`, the inhibition was -2.8% (inactive).
With `CC(C)c1nnc(NC(=O)C2CCCN2S(=O)(=O)c2ccc(Cl)cc2)s1` (configuration not stated), the inhibition was -0.86% (inactive).
With `COc1cc(C)nc(N2CCCC(C(=O)NCC(C)C)C2)n1` (configuration not stated), the inhibition was -3.29% (inactive).
With `COc1cc(OC)c2ccc(=O)oc2c1C(CCN1CCN(c2ccccc2)CC1)c1ccc2c(c1)OCO2` (configuration not stated) the figure was 31.3% (active); with `CCOc1ccccc1NC(=S)N1CCN(c2cccc(C)c2C)CC1`, -0.84% (inactive); with `Cc1ccc(NC2=C(Cl)C(=O)OC2OC(=O)c2ccccc2C)cc1` (configuration not stated), 5.07% (inactive).
Next, `Cc1cc(C(=O)N2CCN(c3ccccn3)CC2)c(C)o1`: -9.14% (inactive); `O=C(c1cncc(Br)c1)N1CCN(c2ccc([N+](=O)[O-])cc2)CC1`: 15.7% (inactive).
Consider `COc1ccc(C(c2nnnn2C2CCCCC2)N2CCN(c3ccccc3F)CC2)cc1` (configuration not stated), for which the inhibition is -15.7% (inactive).
Regarding `CCOc1ccc(CCN2C(=S)N([C@@H](CC(C)C)CN3CCC[C@@H]3CN3C(=S)NC[C@@H]3Cc3ccc(O)cc3)C[C@@H]2Cc2ccc(O)cc2)cc1`, the inhibition is 0.29% (inactive).
For the compound `COc1ccc(CNC(=O)COc2cccnc2[N+](=O)[O-])cc1`, the inhibition is 8.36% (inactive).
Turning to `CC(=O)NC(c1cccs1)c1cc(Br)c2cccnc2c1O` (configuration not stated), the inhibition is -3.57% (inactive).
With `Nc1nnc(SCC(=O)Nc2ccc3nc(SCC(=O)Nc4ccccc4)sc3c2)s1` the figure was 43.5% (active); with `O=C(C1CC1)N1N=C2CCCCC2C1(O)C(F)(F)F` (configuration not stated), 13.2% (inactive).
Next, `O=C(Nc1ccc(Cl)cn1)c1ccccc1-c1ccccc1`: 10.9% (inactive); `CC(C)CN(C(=O)Cn1c(=O)cnc2ccccc21)C1CCS(=O)(=O)C1` (configuration not stated): 99.6% (active); `COc1ccccc1CNC(=O)c1ccc(Cl)c(S(=O)(=O)N2CCCC2)c1`: -2.46% (inactive).
As for `C[C@H](NC(=O)c1[nH]cnc1C(=O)Nc1nccs1)c1ccccc1`, the inhibition is 11.9% (inactive).
As to `O=S(=O)(Nc1ccc(OC(F)(F)F)cc1)c1cccc2nonc12`, the inhibition was 3.29% (inactive).
Regarding `CSc1cccc(NC(=S)N(C(C)C)C(C)c2ccccn2)c1` (configuration not stated), the inhibition was 4.26% (inactive).
With `CCCOCC(O)CC(CC)C(=O)NNC(=S)Nc1ccccc1` (configuration not stated) the figure was -7.7% (inactive).
As to `Cc1ccc(OCc2cc(C(=O)N(C)CCn3ccnc3C)no2)cc1C`, the inhibition is -4.53% (inactive).
With `CC(C)OCCCNc1ncnc2c1[nH]c1ccc(F)cc12` the figure was 36.1% (active); with `CCN(C(=O)CSc1nnnn1-c1ccc(OC)cc1)C1CCS(=O)(=O)C1` (configuration not stated), 12.8% (inactive).
